About 83,000 compounds went through this panel and 20% of them were active in at least one assay; those are over-represented in the sample as a whole.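 Percent growth is the endpoint: 0 to 100 indicates growth inhibition (40 means 60% inhibition), 0 means no net growth, and negative values indicate cell death.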 A number with no mark means an inactive call. Activity calls are given as the source filed them. Rule for the calls: active = growth percent below 10; inactive = the rest.
Assays:
Assay in all cases: NCI-60 one-dose screen, 48 h (100 = growth as untreated, 0 = no growth, -100 = all killed)
Conditions in all cases: 10 µM unless noted
[1] = test system: HCT-15 colon
[2] = test system: HT29 colon
[3] = test system: SNB-75 CNS
[4] = test system: SNB-19 CNS
[5] = test system: U251 CNS
[6] = test system: PC-3 prostate
[7] = test system: SK-MEL-5 melanoma
[8] = test system: UACC-62 melanoma
[9] = test system: LOX IMVI melanoma
[10] = test system: SK-MEL-28 melanoma
[11] = test system: SN12C renal
[12] = test system: UO-31 renal
[13] = test system: TK-10 renal
[14] = test system: CAKI-1 renal
[15] = test system: A498 renal
[16] = test system: CCRF-CEM leukemia
[17] = test system: MOLT-4 leukemia
[18] = test system: SK-MEL-2 melanoma
[19] = test system: EKVX NSCLC
[20] = test system: ACHN renal

SMILES	growth [1]	growth [2]	growth [3]	growth [4]	growth [5]	growth [6]	growth [7]	growth [8]	growth [9]	growth [10] [%]	growth [11]	growth [12]	growth [13]	growth [14]	growth [15]	growth [16]	growth [17]	growth [18]	growth [19]	growth [20]
Cc1cc(Cl)c2ccc(N(C)C)cc2n1	94.9%	102%	82.7%	95%	92.8%	101%	102%	101%	96.9%	101	98%	84.4%	109%	93%	92.6%	95.9%	84.7%			
O=C(Cn1nncc1CN1C(=O)CSC1=O)Nc1ccc(F)cc1	102%	105%	85.9%	101%	104%	101%	99.5%	93.5%	94.9%		98.3%	87.6%	97.9%	96.4%	76.4%	97.4%	105%	101%	92.6%	97.9%
NC(=O)c1noc(C(=O)c2ccccc2)c1N	89.4%	83.6%	95.9%	90.4%	85.8%	90.9%	97.9%	96.6%	98.8%	98.6	99.7%		92.5%	98.6%		98.8%	95.1%			99.6%
COc1ccc(NC(=O)/C=C/c2ccc(NC(=O)N3CCCC3)cc2)cn1	94.1%	106%	102%	102%	98.6%	96.5%	99.8%	101%	98.4%		98.7%	100%	104%	100%	99.4%	97%	101%	104%	92.8%	114%
CC(=O)c1c(C)nc(-c2cc(C)cc(Cl)c2)nc1-c1cccc(Oc2ccccc2)c1	60.2%	39.5%	72.4%	79.3%	76.1%	53.4%	77.1%	52.1%	78.4%	76.2	80.1%		93.6%	68.2%	41.3%	32.5%	27.9%			99.6%
Clc1ccc(Nc2ncnc3c2sc2ncccc23)cc1	47.3%	38.1%	47.9%	26.3%	28%	54.5%	23.4%	11.4%	12.2%	74.9	20.5%	-13.8% (active)	59.3%	15.3%	18.7%	21.2%	15%			
CCCOC(=O)C1c2cc3c(cc2CC(C)C1C(=O)OCCC)OCO3 (configuration not stated)	108%	72%	85.6%	98.9%	95.2%	82.9%	92.4%	75.4%	65.4%	103	104%	65.7%	94.2%				90.9%			101%
CCSc1ccc([C@@H]2[C@@H](N)C(=O)N2c2cc(OC)c(OC)c(OC)c2)cc1	19.9%	12.1%	36.2%	32%	28.1%	28.5%	20%	33.9%	50.7%	61.6	49.6%	49.4%	58.9%			11.6%	13.1%			50.7%
COc1ccc(NC(=O)/C=C/c2ccc(Cl)c(Cl)c2)cn1	51.6%	93.5%	102%	91.2%	87.4%	74.3%	71.4%	77.6%	93.6%		88.9%	74.1%	78.3%	59.3%	65.6%	32.9%	44.4%	101%		93.4%
COc1ccc(C2C3CCc4ccccc4C3=NN2C(=O)c2cc(OC)c(OC)c(OC)c2)cc1O (configuration not stated)	109%	104%	89.4%	109%	108%	92.2%	104%	105%	94.6%		114%	79.9%	101%	101%		88.9%	90.5%	75.4%	89.6%	98.1%
COc1c(B(O)O)cccc1-c1nc2ccc3[nH]ncc3c2c2c1CCCC2	25.4%	37.9%	-2.29% (active)	12.5%	13.2%	18.4%	42.3%	26.6%	-15.4% (active)		23.7%	0.387% (active)	11.5%	5.83% (active)	-16.4% (active)	6.99% (active)	11.5%	33.7%		3.93% (active)
CCC(C)C1NC(=O)c2nc(oc2-c2ccccc2)-c2csc(n2)-c2csc(n2)-c2nc(oc2C)-c2coc(n2)CNC(=O)C(C(C)CC)NC1=O (configuration not stated)	-77.7% (active)	-81.6% (active)	-86.3% (active)	-61.3% (active)	-83.4% (active)	-85.6% (active)	-91.3% (active)	-70.5% (active)	-72.4% (active)		-65.3% (active)	-90.1% (active)	-86.7% (active)	-95.2% (active)	-85.3% (active)	-66.4% (active)	-66.2% (active)	-80.1% (active)	-71.3% (active)	-91.3% (active)
FC1(F)CCN(Cc2c[nH]c3cc(Cl)ccc23)C[C@H]1CCc1ccccc1	51%	26.6%	40.8%	68%	44.5%	53.3%	62.7%	59.9%	46.9%		54.3%		61.6%	62.1%	82%	45.9%	26.7%	76.6%	63%	62.5%
CC(C)c1[nH]ncc1-c1nc2ccc3[nH]ncc3c2c2c1CCCC2	37.5%	35%	-3.19% (active)	40.4%	37.7%	44.2%	45.2%	34.1%	23.6%		35.2%	12.3%	22.7%	17.6%	-12.7% (active)	28.8%	9.07% (active)	68.6%	13.5%	16.8%
N#Cc1nc(-c2cccc(Br)c2)cc(-c2ccc(Nc3nc(N4CCCCC4)nc(N4CCCCC4)n3)cc2)c1N	-39% (active)	-24.6% (active)	-45.1% (active)	52.7%	-15.8% (active)	12%	-49.3% (active)	-35.9% (active)	-95.7% (active)		16.7%	-78.8% (active)	-87.8% (active)	-75.5% (active)	-20% (active)	11.4%	8.61% (active)	-10.7% (active)	5.85% (active)	-96.3% (active)
Clc1cn2cc(-c3ccc(Cl)c(Cl)c3Cl)nc2s1	93.9%	112%	91.4%	99.8%	102%	99.9%	100%	96.3%	99.3%		101%		165%	88.1%	110%	107%	85.5%	101%	110%	101%
CN1CCN(Cc2ccc(NC(=O)c3cncc(C#Cc4ccc(N)nc4)c3)cc2C(F)(F)F)CC1	7.71% (active)	3.36% (active)	4.55% (active)	37.2%	14.9%	15.6%	-5.69% (active)	-5.85% (active)	-25.8% (active)		4.16% (active)	-1.73% (active)	12.7%	8.16% (active)	-33.8% (active)	13%	5.85% (active)	-47.8% (active)	7.69% (active)	-3.03% (active)

— PubChem BioAssay (NCI)
